Compound activity: PubChem BioAssay, National Center for Advancing Translational Sciences (NCATS)
Shiga inhibitor = Shiga toxin inhibition; Vero cells, Shiga toxin protein synthesis inhibition reporter; inhibition, % at 38.7 µM; 290,000 compounds, 9.2% hits; in the data active = inhibition mostly above about 28%, no sharp cut-off; inactive = mostly below about 43%
Pf growth 96h = P. falciparum growth inhibition at 96 hours | P. falciparum luciferase reporter growth, 96 h | Potency, µM (titrated, usually from 28.7 µM), most hits filed as inhibitors | 320,000 compounds, 6.9% hits
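96 h incubation, 37 C, 5% CO2, of luciferase-reporter P. falciparum-infected RBCs (2% hematocrit, 0.05% parasitemia final) with test compounds; endpoint luminescence.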
Marburg entry inh = inhibitors of Marburg virus binding or cell entry; Potency, µM (top dose mostly 37.8 µM), usual class: inhibitors; 300,000 compounds, 1.8% hits; AID 540276; Marburg virus pseudotyped entry inhibition, cell reporter; calls by dose curve; tested in HEK293 cells
LASV entry inh = Lassa virus entry inhibition. Potency, µM (top dose mostly 37.9 µM), hits mostly inhibitors. AID 540256. 300,000 compounds, 1.2% hits. Lassa virus pseudotype entry inhibition, cell reporter; calls by dose curve; tested in HEK293 cells; note: nearly all actives have a fitted effect of over 50% in size
CHX counter = counter-screen hit for Shiga toxin inhibitors, cycloheximide; max response, %; 300,000 compounds, 12% hits; cell reporter, cycloheximide protein synthesis inhibition counterscreen; in the data active = max response mostly above about 13%, no sharp cut-off; inactive = mostly below about 14%; note: read at 38.3 µM for the half of the compounds with a filed dose
Pf growth 48h = inhibits P. falciparum growth in the first generation, 48 h. P. falciparum luciferase growth in erythrocytes, 48 h. Potency, µM (highest dose often 28.7 µM), usual class: inhibitors. 310,000 compounds, 5.9% hits. AID 504832
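Growth was read as firefly luciferase luminescence after a 48 h, 37 C, 5% CO2 exposure of compounds to reporter-bearing P. falciparum cultures (0.1% parasitemia, 2% hematocrit final) in Albumax-supplemented RPMI 1640.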
A number is an active result; – = inactive; ? = inconclusive; · = no result shown; + = active, no number; [ ] = another dose, or the depositor's remark. Hits are enriched below; roughly 19% of the tested compounds scored in any of these assays. Unless noted, calls come from the whole dose curve; as a rule, active = well fitted inhibition curve with a large enough effect; inconclusive = small, poorly fitted or top-dose-only effect, or another doubt; inactive = no such curve, though single readings can be large or run the other way.

SMILES	Shiga inhibitor	Pf growth 96h	Marburg entry inh	LASV entry inh	CHX counter	Pf growth 48h
CC(C)(CO)CNC(=O)CCc1nnc(-c2ccc(-c3ccccc3)cc2)o1	60	?	·	·	25	–
COc1ccc(C(CNC(=O)c2cccc(S(=O)(=O)Nc3ccccc3OC)c2)N2CCCC2)cc1 (stereo not given)	·	13.1µM	?	–	·	?
Cc1ccc(CNC(=O)c2nn(C)c(C)c2[N+](=O)[O-])cc1	–	–	–	–	–	–
Cc1cccc2cc(CN(CC3CCCO3)C(=S)Nc3ccccc3)c(=O)[nH]c12 (stereo not given)	–	–	?	?	–	–
O=C(c1cc(-c2ccncc2)nc2ccccc12)N1CCN(c2ccccn2)CC1	–	–	?	–	–	–
COc1ccccc1N1CCN(/N=C\c2ccccc2)CC1	·	?	·	·	57	–
COc1ccccc1N(CC(=O)NCCSc1ccc(Cl)cc1)S(C)(=O)=O	–	?	–	–	–	–
FC(F)Sc1ccc(-n2c(-c3ccc(Cl)cc3)c[n+]3c2CCC3)cc1	–	?	·	·	–	?
Cc1ccc(Nc2nc3c(S(=O)(=O)c4ccccc4)nnn3c3ccc(Cl)cc23)c(C)c1	·	·	–	·	·	·
CCOc1cc(C)nc(NCc2ccccc2)n1	–	?	–	–	–	·
CCc1ccccc1OCC(=O)OCC(=O)c1c(N)n(C)c(=O)n(C)c1=O	–	–	–	?	–	–
COc1ccc(NC(=S)c2ccccc2)cc1	71	–	?	?	53	–
Cc1cccnc1NC(=S)Nc1ccc(Br)cc1Cl	126.2	?	·	·	78.8	–
O=C(O)[C@H]1CCCC[C@H]1C(=O)Nc1ccc(S(=O)(=O)N2CCCCC2)cc1	–	–	–	–	–	–
COc1ccc(-n2cnc3c(sc4nc(N5CCOCC5)c5c(c43)CCCC5)c2=O)cc1	–	2.94µM	–	?	–	–
COc1ccccc1N1CCN(S(=O)(=O)CCNC(=O)c2cc(=O)c3ccccc3o2)CC1	–	–	·	–	–	–
COC(=O)c1ccc(CSc2ncnc3c2sc2nc(N4CCOCC4)c4c(c23)CCCC4)o1	·	·	–	–	·	·
COCCCNC(=O)COC(=O)c1ccc(-c2nc3ccccc3s2)s1	76	–	·	·	47	–
O=c1[nH]n(-c2cccc3cccnc23)c(=O)c2ccccc12	–	–	–	–	–	–
Cc1ccc(CSc2nc3ccccc3c(=O)n2Cc2ccco2)cc1	63	9.3µM	?	–	–	13µM
Cc1cc(/C([O-])=C(/C(=S)Nc2ccc(F)cc2)[n+]2ccccc2)c(C)n1-c1ccc(F)cc1	–	?	–	–	–	–
COc1ccc(N2C(=O)CC(Sc3nc(C)c4c(n3)CCCC4)C2=O)cc1 (stereo not given)	–	–	?	?	–	–
COc1ccc(CN(C(=O)CSc2nnc(-c3ccccc3C)o2)c2ccc(F)cc2)cc1	–	–	?	–	–	?
O=C(NC(C(=O)c1ccccc1)n1c(=O)cc[nH]c1=S)c1ccccc1 (stereo not given)	+	–	–	–	16	–
CCCC(C(=O)O)N1C(=O)/C(=C2\C(=O)N(C)c3ccccc32)SC1=S (stereo not given)	–	–	–	?	–	–
SMILES	Shiga inhibitor	Pf growth 96h	Marburg entry inh	LASV entry inh	CHX counter	Pf growth 48h
COc1ccc(C(=O)N/C(=C\c2cn(S(=O)(=O)N(C)C)c3ccccc23)C(=O)NC(C)C)cc1	–	?	–	–	–	–
CCCCOc1ccc(CSc2nncn2N)cc1	65	·	?	–	31	–
N#Cc1cn(CCOc2ccccc2F)c2ccccc12	–	·	–	–	17.6	2.94µM
COc1ccc(N=Nc2cc(OC)c(N)cc2OC)cc1	·	·	?	–	·	·
O=C(NN=Cc1cc([N+](=O)[O-])ccc1O)c1cccc2ccccc12	·	·	10µM	7.1µM	·	·
O=C(NCCc1ccccc1F)c1cccc2cccnc12	82.3	–	?	–	52.0	?
O=C(NCc1ccco1)[C@@H]1CSC2c3ccccc3C(=O)N21 (stereo not given in full)	–	·	–	–	–	–
Cc1ccc(-c2cc(C(=O)N3CCCC3)c3ccccc3n2)s1	52.1	?	–	–	20.2	–
Oc1ccc(Cl)cc1-c1cc(-c2cccc(Br)c2)n[nH]1	79	·	?	?	42	2.9µM
COc1ccc2oc(=N)c(C(=O)Nc3cccc(C)c3C)cc2c1	49	?	–	?	30	–
